Tg IFNy HTS: T. gondii growth inhibition with IFN-gamma, primary screen, cell-based | AID 1259416, 2018 | Toxoplasma gondii growth in IFN-gamma-treated host cells; stronger effect = lower value | 69,000 tested, 3.8% active | activity change, negative = inhibition, % (no concentration beside the values); in the data active = activity change below about -70%, passing the limit was not always enough;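 note: host cells are HeLa cells infected with Toxoplasma gondii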
An asterisk follows results filed as active; i = inactive; ! = repeats disagree. This excerpt belongs to a sample that is enriched for hits.

SMILES | Tg IFNy HTS
COC(=O)c1ccccc1NC(=O)N1CCC2(CC1)Nc1cc(C)ccc1-n1cccc12 | 316.8
CC(C)n1ccnc1CN1CCCC(OCc2cccnc2)C1 (centres undefined) | 10.5
CC(NC1CCC2(CCNCC2)CC1)c1cn2ccsc2n1 (centres undefined) | 0.7
CC1c2cccn2CCN1Cc1ccc(Sc2nncn2C)o1 (centres undefined) | 3.0
CN1CCC(Nc2ncc3ncnc(Nc4ccc(F)c(Cl)c4)c3n2)CC1 | -30.2
Cc1cnn(Cc2nc(-c3ccc(NC(=O)c4ccc(C(F)(F)F)cc4)cc3)oc2C)c1 | -63.4
CCn1c(C2CCN(C(=O)CCc3cc(Cl)no3)CC2)nn(C)c1=O | -8.3
Cn1c(-c2ccccc2)cnc1SCC(=O)Nc1ccc(Cl)cc1 | 6.8
COc1ccc(NC(=O)C2=NOC3(CCCN(S(=O)(=O)CC(C)C)C3)C2)cc1 (centres undefined) | -2.2
CCCCOc1ccc(-c2nnc(-c3cccs3)n2-c2ccccc2)cc1 | -80.2*
COCC(=O)N1CCN(Cc2csc(C)n2)c2ncccc2C1 | 87.1
CCOc1ccc(NC(=O)c2c(O)c3cccnc3n(-c3cccc(F)c3)c2=O)cc1 | 88.1
COc1ccc(-c2[nH]ncc2CNC(=O)CC2COCCN2)cc1 (centres undefined) | -21.3
Cc1ncc(CN2CCc3c([nH]c4ccccc34)C2c2ccc(F)cc2)s1 (centres undefined) | -26.0
CN(C)Cc1ccc(C(=O)N2CCc3[nH]c4ccccc4c3C2)cc1 | -1.4
CCOc1ccc(-c2nc(CN3CCN(C(=O)NC4CCCCC4)CC3)c(C)o2)cc1 | 3.7
CCN1c2ccc(F)cc2C(=O)NC12CCN(C(=O)c1ccc(OC)cc1C)CC2 | -23.3
COc1ccc(NC(=O)c2cn3ccc(C)cc3n2)cc1 | -69.3
CC1(C)CC[C@]2(C(=O)O)CC[C@]3(C)C(=CCC4[C@@]5(C)CC[C@H](O)[C@@](C)(CO)C5CC[C@]43C)C2C1 (some centres undefined) | 7.2
CC(C)C(=O)c1cc(-c2cnc(N(C)C)nc2)cn1CC1CC1 | -6.1
CCOc1ccc(Cl)cc1CN(C)C(=O)CC(=O)Nc1ccccc1C | 19.0
COc1ccc(-c2nnc(-c3nc(NCc4ccc(OC)cc4OC)c4ccccc4n3)o2)cc1 | 161.3
CO/N=C1\CC(C)(C)Cc2c(-c3ccn(C(=O)c4cccs4)n3)sc(SC)c21 | -76.2*
O=C(CCCl)NCCc1ccccc1 | 30.5
CN1C(=O)CCc2cc(NS(=O)(=O)c3ccc(Br)cc3)ccc21 | -95.1*
SMILES | Tg IFNy HTS
Cn1ccnc1-c1ccc(N2CCN(C/C=C/c3ccccc3)CC2)nn1 | 12.8
CCOc1ccc(OCC)c(S(=O)(=O)Oc2cccc3ccc(C)nc23)c1 | -93.5*
CCOc1cccc(CNc2c(C(=O)OC)c(=O)[nH]c3c(Cl)cccc23)c1 | -81.8*
CC(C(=O)N(C)Cc1cc(C2CC2)n[nH]1)n1cnc2ccccc21 (centres undefined) | -1.2
O=C(NC1CCC12CCN(C(=O)c1ccoc1)CC2)c1cnccn1 (centres undefined) | 7.1
CCn1c(-c2cc(NC(=O)c3ccncc3)n[nH]2)cc2ccc(OC)cc21 | -92.0*
Cn1ccnc1CNS(=O)(=O)c1ccc2c(c1)c(=O)n(C)c(=O)n2C | 49.1
COC(=O)c1ccc(-c2nccn2C(Cc2ccco2)C(=O)O)cc1 (centres undefined) | -36.2
COc1ccc(NC(=O)C2OC3OC(C)(C)OC3C3OC(C)(C)OC23)cc1 (centres undefined) | -94.1*
c1ccc(Oc2cccc3cccnc23)nc1 | 70.0
CCn1cc(CN2CCCC2c2cc(C(C)C)on2)c2ccccc21 (centres undefined) | 2.7
Cc1ccc(-c2ccc(=O)[nH]n2)cc1-n1cnnc1 | 8.1
C[C@H](CO)N1C[C@H](C)[C@H](CN(C)S(=O)(=O)c2ccc([N+](=O)[O-])cc2)OCc2ccccc2-c2c(n(C)c3ccccc23)C1=O | -72.5*
Cc1cc(C)n(C(C)CC(=O)Nc2cccc(OC(C)C)c2)n1 (centres undefined) | 9.5
O=c1[nH]c(=O)n([C@H]2CC(O)[C@@H](CO)O2)cc1C(F)(F)F (some centres undefined) | -49.7
Cc1ccc(NC(=O)c2nnn(Cc3nc(-c4cccc(Cl)c4)oc3C)c2C)c(Br)c1 | 133.7
FC(F)(F)c1ccc(-c2cc(NC3CCNCC3)nc3[nH]ccc23)nc1 | -3.2
COc1ccc(-c2ncc(Cl)cn2)c2ccc(C)nc12 | -37.7
Cc1nc(CC2CCCN(S(=O)(=O)c3cn(C)cn3)C2)cc(Nc2ncc(C)s2)n1 (centres undefined) | -97.5*
O=C(NC1CCCC1)c1cncc(NS(=O)(=O)c2ccc3c(c2)OCCO3)c1 | 10.2
COc1ccc(S(=O)(=O)Nc2ccc3c(c2)C(=O)N([C@H](C)CO)C[C@@H](C)[C@@H](CN(C)Cc2ccc(C(F)(F)F)cc2)OCCCC[C@@H](C)O3)cc1 | -11.1
Cc1cc(C)c2c(=O)n(Cc3nc(-c4ccc(C(C)C)cc4)oc3C)c(=O)n(Cc3ccco3)c2n1 | -6.3
NC(=O)c1ccc(-c2nc(-c3ccc4c(c3)OCO4)c(-c3ccccn3)[nH]2)cc1 | -61.6
CN(CCc1ccccn1)Cc1cnc2c(-c3ccccc3)cnn2c1 | 19.6
COCC1CC2(CCN(Cc3nc(C)cs3)CC2)CO1 (centres undefined) | -8.1
SMILES | Tg IFNy HTS
O=C(C#Cc1ccccc1)Nc1ccc(OC(F)(F)F)cc1 | -58.6
O=C(NCc1cccnc1Oc1ccccc1F)c1ccc(CO)o1 | -6.2
Clc1[nH]nc2c(CN(CCCn3ccnc3)CC3CC=CCC3)cncc12 (centres undefined) | 18.6
Cc1ccc(C(=O)N2CCn3cc(CN4CCCC4)nc3C2)cn1 | 0.3
CCCCN1CCC(O)(c2cnc(OC)nc2OC)CC1 | -22.5
Cc1cnc(CNC(=O)c2c(=O)c3ccc(N4CCCN(C)CC4)nc3n3c2sc2ccccc23)cn1 | -81.2*
Cc1ccc(S(=O)(=O)Nc2ccc3c(c2)CCC(=O)N3CC(C)C)cc1Cl | -93.1*

Assay outcomes deposited in PubChem by Broad Institute.
